Screens: PubChem, National Center for Advancing Translational Sciences (NCATS)
The entries come from a sample that favours hits as a whole.
SARS PLP yeast – inhibitors of SARS-CoV papain-like protease in yeast | S. cerevisiae expressing SARS-CoV PLpro, growth rescue | Potency, µM (highest dose often 32.9 µM), inactives show at the top dose activity, positive = growth rescue, actives largely listed as activators | hit rate 0.19% among 330,000 | AID 485353; calls by dose curve; further: potency means the concentration at half of the fitted maximal effect; 0% is about no effect; nearly all actives have a fitted effect of over 55% in size
AMA1 RON2 block – disrupts binding of P. falciparum AMA1 to RON2 | AlphaScreen AMA1-biotinylated RON2 peptide binding | Potency, µM (series often up to 58.2 µM), without a hit: top-dose activity change, negative = inhibition, actives largely listed as inhibitors | AID 720542 | hit rate 0.2% among 360,000;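 further: potency means the concentration at half of the fitted maximal effect; 0% = vehicle wells and -100% = peptide control; nearly all actives have a fitted effect of over 45% in size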
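AMA1 (3D7) with his tag at 25 nM final met compounds first, then biotinylated RON2 peptide at 25 nM; detection used donor plus acceptor beads, 10 µg/mL apiece, read by AlphaScreen after 30 min at room temperature.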
Shiga inhibitor – blocks Shiga toxin action in Vero cells; Vero cells, Shiga toxin protein synthesis inhibition reporter; hit rate 9.2% among 290,000; AID 2315; inhibition, % at 38.7 µM; in the data active means inhibition mostly above about 28%, no sharp cut-off; inactive means mostly below about 43%; further: 0% is about no effect
Cycloheximide cs – counter-screen for Shiga toxin inhibitors: cycloheximide protein synthesis inhibition. cell reporter, cycloheximide protein synthesis inhibition counterscreen. max response, %. hit rate 12% among 300,000; in the data active means max response mostly above about 13%, no sharp cut-off; inactive means mostly below about 14%; further: read at 38.3 µM for the half of the compounds with a filed dose; 0% is about no effect
AmpC inh detg – blocks E. coli AmpC beta-lactamase in detergent assay | Potency, µM (top dose mostly 114 µM), without a hit: top-dose activity change, negative = inhibition, actives largely listed as inhibitors | hit rate 0.041% among 370,000 | AID 485294 | AmpC hydrolysis of nitrocefin, absorbance 480 nm, 0.01% Triton | P00811;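 further: potency means the concentration at half of the fitted maximal effect; 0% = no-compound wells and -100% = no-enzyme wells; nearly all actives have a fitted effect of over 25% in size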
Target sequence (P00811 whole entry, looked up): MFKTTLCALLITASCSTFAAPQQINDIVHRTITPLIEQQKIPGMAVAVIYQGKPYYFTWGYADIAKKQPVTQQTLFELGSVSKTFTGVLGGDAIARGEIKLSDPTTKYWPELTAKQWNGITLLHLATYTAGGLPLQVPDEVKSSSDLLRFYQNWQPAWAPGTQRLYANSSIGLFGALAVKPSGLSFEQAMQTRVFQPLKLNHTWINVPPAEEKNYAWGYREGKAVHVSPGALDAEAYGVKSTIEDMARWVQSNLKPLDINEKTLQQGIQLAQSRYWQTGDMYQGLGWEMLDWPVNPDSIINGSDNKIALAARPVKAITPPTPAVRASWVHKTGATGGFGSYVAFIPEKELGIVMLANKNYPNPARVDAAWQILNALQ
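AmpC (5.3 nM in the dispensed reagent) in 20 mM phosphate pH 7.0 with 0.01% (detergent screen) or 0.0001% Triton X-100 was preincubated with compounds for 15 min at room temperature. Nitrocefin was then added from an 800 uM solution, and hydrolysis was followed at 480 nm.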
AmpC inh no detg – AmpC beta-lactamase inhibition without detergent; Potency, µM (series often up to 57.1 µM), for inactives: top-dose activity change, negative = inhibition, most hits filed as inhibitors; P00811; hit rate 0.52% among 330,000; AmpC nitrocefin hydrolysis, absorbance 480 nm, 0.0001% Triton;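 further: potency means the concentration at half of the fitted maximal effect; plate controls were no compound for no effect and no enzyme for full effect; nearly all actives have a fitted effect of over 20% in size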
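20 mM phosphate pH 7.0 + 0.01% (detergent screen) or 0.0001% Triton X-100; 5.3 nM AmpC reagent; cpd preinc 15 min RT; nitrocefin (800 uM stock) to start; A480 q20 s × 4 min; Activity was normalised to no-enzyme and no-compound control wells.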
Active calls of the source: *; ? = inconclusive; · = not tested or not shown; [ ] = remark or other dose. Unless noted, the call rests on the fitted dose curve; in most records, active means well fitted curve in the direction sought with a large enough effect; inconclusive means small, poorly fitted or top-dose-only effect, or another doubt; inactive means no such curve, though single readings can be large; an effect the other way counts as inactive or inconclusive.

SMILES | SARS PLP yeast | AMA1 RON2 block | Shiga inhibitor | Cycloheximide cs | AmpC inh detg | AmpC inh no detg
CS(=O)(=O)N(Cc1ccccc1)c1ccc(C(=O)N2CCOCC2)cc1 | -1.0% | 3.6% | -3.7 | -0.9 | -7.7% | -8.9%
Cc1ccc2nc(N/C(=N/S(=O)(=O)c3ccc(F)cc3F)c3ccccc3)sc2c1 | 1.7% | -8.9% | 66.2* | 30.7* | 1.2% | -41.6%
Cc1ccccc1OCCCN1CCOCC1 | -2.2% | -3.8% | 36.9 | 7.1 | 4.1% | -1.6%
C=CCNC(=O)C1CC2Cn3c(nc4cc(C)c(C)cc43)C2N1C (stereo not drawn) | -3.5% | 3.5% | -6.2 | -2.0 | -5.0% | 1.0%
CCCCCC1CC(CC(=O)NC(=S)Nc2ccccc2Cl)C(=O)O1 (stereo not drawn) | -1.2% | 3.7% | -5.4 | -1.3 | 11.2% | -22.6%
O=C(Nc1ccccc1)OCCCCOC(=O)Nc1ccccc1 | · | -8.7% | · | · | · | ·
COc1ccccc1N1CCN(Cc2ccc(SC)cc2)CC1 | -6.7% | 20µM* | -3.7 | -1.2 | ? | 7.0%
CCOCCCNC(=O)C(NC(=O)C1CCC(C)CC1)C(C)C (stereo not drawn) | · | · | · | · | 2.2% | ·
O=C(Nc1ccc(OC(=O)c2ccco2)cc1)c1ccco1 | -54.4% | 0.2% | 32.3* | 18.2 | -5.0% | -23.7%
CCn1c(NCc2ccc(N(C)C)cc2)nc2ccccc21 | -0.5% | -20.7% | 35.3* | 29.7* | ? | -30.8%
CN1C(=O)C(Cc2cccc3ccccc23)C(=O)N(C)C1=O | 0.0% | 2.4% | -3.7 | 4.0 | -11.0% | -25.0%
O=C1N=C(N2CCN(c3ccccc3)CC2)SC1Cc1ccccc1 (stereo not drawn) | -13.8% | -5.8%[2.32 µM] | 31.8 | 13.8* | 2.0% | 0.8%
CCOC(=O)c1cccnc1SCC(=O)Nc1ccc(C)cc1 | -4.9% | 5.9% | 48.0 | 21.9* | 6.7% | -15.4%
Cc1cc(Nc2ccccc2)nn1C(=O)c1ccc(Cl)cc1 | -56.5% | -14.0% | 156.1* | 49.1* | 3.5% | -11.3%
CN(C)C(=O)COc1ccc(Oc2ccccc2)cc1 | -0.2% | -0.8% | 40.7* | 31.0* | 7.1% | -13.3%
Cc1ccc(NC(=O)c2ccc3c(c2)NC(=O)c2ccccc2S3)c(Cl)c1 | · | · | · | · | 6.4% | ·
O=C(O)/C=C/c1cn(-c2ccccc2)nc1-c1cccc([N+](=O)[O-])c1 | -0.5% | -6.5% | -10.4 | -1.8 | 1.8% | -23.3%
CSc1ccc(NC(=O)NCc2ccccc2)cc1 | 0.2% | 12.9% | 90.9* | 44.3* | 1.3% | -24.1%
COc1ccc(C(=O)Nc2scc(-c3ccc(Cl)cc3Cl)c2C(N)=O)cc1 | 7.6% | 0.0% | 153.4* | 43.7* | 2.4% | -39.0%
CN(C)S(=O)(=O)c1ccc(C(=O)OCc2nnc(-c3ccccc3)o2)cc1 | 0.1% | 6.3% | 26.0 | 9.8 | -2.6% | 29.8%
O=[N+]([O-])c1cc(F)c(N2CCCCC2)cc1Br | 0.0% | ? | 0.6 | -2.0 | -7.3% | -24.2%
O=C(CN1CCOCC1)N/N=C/c1cccc2ccccc12 | 6.2% | 12.1% | -5.6 | -2.9 | ? | -7.8%
CCn1cc(C(=O)NCCCN(C)C)c(=O)c2cc(F)c(N3CCN(C)CC3)cc21 | 5.2% | -12.4% | -3.6 | -3.7 | ? | -10.3%
CCOC(=O)/C(C#N)=C/c1cn(CCOc2ccc(OC)cc2)c2ccccc12 | -11.3% | -8.9% | -2.8 | 10.2 | -8.6% | -24.8%
O=C(OCc1nnc(-c2ccccc2)o1)c1ccc2c(c1)OCCO2 | 0.5% | 6.5% | 45.2* | 22.2* | -15.2% | -18.3%
SMILES | SARS PLP yeast | AMA1 RON2 block | Shiga inhibitor | Cycloheximide cs | AmpC inh detg | AmpC inh no detg
CCOc1ccccc1NC(=O)C(CC(C)C)NS(=O)(=O)c1ccc2c(c1)oc(=O)n2C (stereo not drawn) | · | · | · | · | -8.2% | ·
Cc1ccc(CCNC(=O)Cn2cccc2)cc1 | -6.4% | -9.1% | 4.0 | 1.4 | -14.5% | -20.5%
Cc1ccc(-c2nc(CN(C)C(C3CC3)C3CC3)c(C)o2)cc1 | -2.5% | -0.3% | 21.5 | 12.8 | 0.8% | 24.8%
COc1ccc(CNC(=O)Nc2cccc(Cl)c2)cc1 | 4.9% | 2.5% | 46.3* | 42.8* | 3.0% | -38.0%
CC(C)c1ccc(NC(=O)c2cc(S(=O)(=O)NCCc3ccccc3)ccc2F)cc1 | · | · | · | · | -1.2% | ·
CCOc1ccc(NC(=S)N(CCN2CCOCC2)Cc2cc3cc4c(cc3[nH]c2=O)OCO4)cc1 | 3.4% | 0.7% | 18.7 | 5.7 | 2.7% | -4.7%
CCOC(=O)c1ccc(N=Nc2c(C)c(C#N)c(O)[nH]c2=O)cc1 | 2.1% | -4.6% | 83.3* | 45.6* | 0.0% | -22.9%
CC(=O)N1N=C(c2ccc(C)cc2)OC1c1ccc(Br)cc1 (stereo not drawn) | 0.7% | -11.3% | 29.8 | 17.4* | 1.5% | 42.7%
C/C(=N\NC(=O)c1cc(C)[nH]n1)c1ccc(-c2ccccc2)cc1 | 0.1% | 9.4% | 55.2* | 8.6 | -2.4% | -35.4%
COc1cc2c(cc1OC)CN(c1ccc(F)cc1[N+](=O)[O-])CC2 | -4.5% | ? | 71.7* | 30.2* | -20.0% | -5.5%
COc1ccc(OC)c(NC(=O)CN2c3cccc4cccc(c34)S2(=O)=O)c1 | 1.3% | -7.6%[11.6 µM] | · | · | · | -19.1%
O=C(c1ccc2c(c1)OCO2)N1CCCCC1 | · | · | -2.0 | 6.8 | · | ·
Cn1c(C(=O)NCC2CCCO2)cc2oc3ccccc3c21 (stereo not drawn) | -3.4% | 0.2% | 102.9* | 34.7* | -10.7% | 14.5%
CCC(CC)c1nnc(NC(=O)C2CCCO2)s1 (stereo not drawn) | 0.6% | 1.3% | 17.4 | 18.6* | 7.2% | -9.5%
CCCC(=O)NCc1nc2ccccc2n1C | 1.4% | -1.4% | -7.2 | -4.1 | 2.1% | -28.8%
Cc1oc2ccc(NS(=O)(=O)c3ccc(C(C)(C)C)cc3)cc2c1C(=O)Nc1ccccc1 | -20.4% | -0.9% | 1.2 | 0.4 | 16.9% | ?
COc1ccc(NC(=O)Nc2cc(C)ccn2)cc1 | · | 5.9% | · | · | · | ·
Cc1ccc(OCC(=O)N/N=C\c2ccncc2)c(C)c1 | -3.7% | 1.2% | -11.5 | -3.8 | -9.9% | -22.4%
Cn1c(-c2cnn(-c3ccccc3)c2N)n[nH]c1=S | 0.2% | 82.9% | 9.6 | -0.9 | -0.1% | -22.8%
NC(=O)CN1C(=O)C(O)(CC(=O)c2ccccc2O)c2ccccc21 (stereo not drawn) | 14.4% | -9.2% | -4.2 | -2.0 | -9.1% | -36.6%
COc1cc(/C=N/Nc2nncc3ccccc23)cc(OC)c1OC | -1.9% | 7.0% | 87.4* | 39.4* | -3.9% | 14.9%
CC(=O)Nc1ccc(SC[C@H](c2ccccc2)N2CCN(CCc3ccccc3)CCC2=O)cc1 | 1.4% | · | 24.9 | -1.2 | -2.8% | 176.8%
CN(C)c1ccc(/C=C/C(=O)c2cc(Cl)ccc2O)cc1 | -1.7% | 14.1µM* | 33.5 | 12.2 | 0.3% | -26.6%
